Laboratory results taken from PubChem BioAssay AID1159580 (chemical genetic matrix, 2015).
Several values for one entry are separate records, joined by “and”; a condition that tells them apart may be missing. Equal values may be shown once. Hit rate of the full screen: of about 5,500 compounds, about 2,000 (36%) were called active. Not shown: some 18% with an inconclusive outcome. No stated cut-off is given here; in the data, active means normalized growth mostly below about 0.91 (no sharp cut-off); inconclusive means no clear call, values can overlap the other calls; inactive means mostly above about 0.92. The list shows a part of the results.

Experiment: chemical genetic growth profiling, strain panel (AID 1159580);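 further: tested at 20 µM; growth read once vehicle control cultures reached saturation at 30 °C; 1 = growth at the plate median or of vehicle wells; lower values mean less growth of the strain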
Conditions: S. cerevisiae deletion strains, growth OD

Measured: normalized growth

CNC(=O)CSP(=S)(OC)OC
inactive: locus YAL013W, strain DEP1, hits give low values 1.02 | locus YAL021C, strain ccr4, hits give low values 1.01 | locus YAL026C, strain drs2, hits give low values 1.01 | locus YAL030W, strain snc1, hits give low values 1.01 | locus YBL061C, strain skt5, hits give low values 1.03 | locus YBR009C, strain hhf1, hits give low values 0.999 | locus YBR021W, strain FUR4, hits give low values 0.994 | locus YBR023C, strain chs3, hits give low values 1.03 | locus YBR171W, strain sec66, hits give low values 1.03 | locus YBR229C, strain ROT2, hits give low values 1.01 | locus YBR231C, strain swc5, hits give low values 1.01 | locus YBR279W, strain paf1, hits give low values 1.01 | locus YCL011C, strain gbp2, hits give low values 1.02 | locus YCL016C, strain dcc1, hits give low values 1.02 | locus YCL029C, strain bik1, hits give low values 1.01 | locus YCL061C, strain MRC1, hits give low values 1.01 | locus YCL069W, strain vba3, hits give low values 1.02 | locus YCR088W, strain abp1, hits give low values 1.01 | locus YDL005C, strain med2, hits give low values 1.03 | locus YDL035C, strain GPR1, hits give low values 1.02 | locus YDL040C, strain nat1, hits give low values 1.02 | locus YDL074C, strain BRE1, hits give low values 0.971 | locus YDL101C, strain DUN1, hits give low values 1 | locus YDL134C, strain PPH21, hits give low values 1 | locus YDL185W, strain tfp1, hits give low values 1.03 | locus YDL192W, strain arf1, hits give low values 1.02 | locus YDR001C, strain nth1, hits give low values 1.01 | locus YDR069C, strain doa4, hits give low values 1.02 | locus YDR101C, strain arx1, hits give low values 1.02 | locus YDR137W, strain rgp1, hits give low values 1.03 | locus YDR150W, strain NUM1, hits give low values 1.01 | locus YDR159W, strain sac3, hits give low values 1.02 | locus YDR162C, strain NBP2, hits give low values 1.01 | locus YDR195W, strain ref2 0.99 | locus YDR297W, strain sur2, hits give low values 1.01 | locus YDR318W, strain mcm21, hits give low values 1.02 | locus YDR334W, strain swr1, hits give low values 1.02 | locus YDR335W, strain msn5, hits give low values 1.01 | locus YDR388W, hits give low values 1.02 | locus YDR392W, strain spt3, hits give low values 1.01 | locus YDR502C, strain sam2, hits give low values 1.02 | locus YEL003W, strain gim4, hits give low values 1.01 | locus YEL037C, strain rad23, hits give low values 1.02 | locus YEL061C, strain CIN8 (second series), hits give low values 1.01 | locus YEL061C, strain CIN8, hits give low values 1.01 | locus YER015W, strain faa2, hits give low values 1.02 | locus YER016W, strain bim1, hits give low values 1.02 | locus YER110C, hits give low values 1.02 | locus YER111C, strain swi4, hits give low values 1.01 | locus YER155C, strain BEM2 (second series), hits give low values 1.02 | locus YER155C, strain BEM2, hits give low values 1.01 | locus YER167W, strain BCK2, hits give low values 1.01 | locus YFR010W, strain ubp6, hits give low values 1.01 | locus YGL078C, strain dbp3, hits give low values 1.02 | locus YGL086W, strain mad1, hits give low values 1.01 | locus YGL167C, strain pmr1, hits give low values 1.02 | locus YGL173C, strain kem1, hits give low values 1.02 | locus YGL227W, strain vid30, hits give low values 1.01 | locus YGL240W, strain doc1, hits give low values 1 | locus YGL248W, strain PDE1, hits give low values 1 | locus YGL253W, strain hxk2, hits give low values 1.03 | locus YGR078C, strain PAC10, hits give low values 1.02 | locus YGR135W, strain pre9, hits give low values 1.01 | locus YGR229C, strain SMI1, hits give low values 1.03 | locus YGR252W, strain gcn5, hits give low values 0.995 | locus YHR013C, strain ard1, hits give low values 1.01 | locus YHR027C, strain rpn1, hits give low values 1.02 | locus YHR030C, strain SLT2, hits give low values 1.03 and 1.08 | locus YHR079C, strain IRE1 (second series), hits give low values 1.02 | locus YHR079C, strain IRE1, hits give low values 1.04 | locus YHR094C, strain hxt1, hits give low values 1.02 | locus YHR129C, strain ARP1, hits give low values 1.01 | locus YHR142W, strain chs7, hits give low values 1.03 | locus YHR200W, strain rpn10, hits give low values 1.02 | locus YIL066C, strain RNR3, hits give low values 1.04 | locus YIL073C, strain SPO22, hits give low values 1.09 | locus YIL125W, strain kgd1, hits give low values 1.01 | locus YIR030C, strain dcg1, hits give low values 1.03 | locus YJL092W, strain hpr5, hits give low values 1.01 | locus YJL095W, strain BCK1 (second series), hits give low values 1.03 | locus YJL095W, strain BCK1, hits give low values 1 and 1.08 | locus YJL115W, strain asf1, hits give low values 1.01 | locus YJL129C, strain trk1, hits give low values 1.03 | locus YJL134W, strain LCB3, hits give low values 1 | locus YJL154C, strain vps35, hits give low values 1.01 | locus YJL164C, strain tpk1, hits give low values 1.02 | locus YJL166W, strain qcr8, hits give low values 1 | locus YJL168C, strain set2, hits give low values 1.02 | locus YJL187C, strain SWE1 (second series), hits give low values 1.02 | locus YJR043C, strain POL32, hits give low values 0.998 | locus YJR066W, strain TOR1, hits give low values 0.992
